The panel holds about 79,000 compounds, 15% with a hit somewhere; the sample as a whole holds those more often. The source made the active and inactive calls. Cut-off read from the data, not from the text of the source: active = growth inhibition above about 70%; inactive = the rest.
Tests used:
[1] = NCI Yeast Anticancer Drug Screen. Data for the rad52 strain (AID 147);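 note: 0% = growth of vehicle-treated control cultures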; details: S. cerevisiae rad52 mutant growth inhibition, stronger effect = higher value
Outline: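 Screen used a yeast mutant impaired in DNA repair. After compound exposure, growth was measured. Values reflect inhibition compared with vehicle-treated cells.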

[2] = NCI Yeast Anticancer Drug Screen. Data for the wt1 strain (AID 149);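 note: 0% = growth of vehicle-treated wt1 cultures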; details: S. cerevisiae wt1 strain (SPY 50644) growth inhibition, stronger effect = higher value
Outline: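 Measured: growth of wt1 yeast under compound versus vehicle treatment, reported as inhibition.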

[3] = NCI Yeast Anticancer Drug Screen. Data for the rad50EPP+ strain (AID 151);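 note: 0% = growth of vehicle-treated control cultures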; details: S. cerevisiae rad50 mutant strain, stronger effect = higher value
Outline: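 Exposing the rad50EPP+ strain to each compound, growth was compared with vehicle-only cultures to give inhibition.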

[4] = NCI Yeast Anticancer Drug Screen. Data for the mgt1 strain (AID 153); details: S. cerevisiae mgt1 mutant growth inhibition, stronger effect = higher value
Outline: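 Genetically defined yeast (mgt1) treated with compound; inhibition of growth expressed against vehicle-treated controls.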

[5] = NCI Yeast Anticancer Drug Screen. Data for the rad50 strain (AID 155);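 note: 0% = growth of vehicle-only cultures of the same strain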; details: S. cerevisiae rad50 strain growth inhibition, stronger effect = higher value
Outline: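 Growth of the mutant yeast was measured after compound exposure and referenced to vehicle-treated cultures.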

[6] = NCI Yeast Anticancer Drug Screen. Data for the mec2-1 strain (AID 157); details: S. cerevisiae mec2-1 strain, stronger effect = higher value
Outline: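 Readout is yeast growth inhibition, normalised to vehicle-treated controls, in the mec2-1 strain exposed to compound.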

[7] = NCI Yeast Anticancer Drug Screen. Data for the rad14 strain (AID 159);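 note: 0% = growth of vehicle-treated control cultures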; details: S. cerevisiae rad14 strain growth inhibition, stronger effect = higher value
Outline: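 Here, inhibition of yeast growth was measured after compound exposure, using a strain with a genetic defect in DNA damage repair and vehicle-treated cultures as the reference.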

[8] = NCI Yeast Anticancer Drug Screen. Data for the sgs1 mgt1 strain (AID 161);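 note: 0% = growth of cultures given vehicle only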; details: S. cerevisiae sgs1 mgt1 strain, stronger effect = higher value
Outline: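 This yeast growth screen uses a strain with defined DNA-repair lesions; compound-treated growth is compared with vehicle-treated growth.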

[9] = NCI Yeast Anticancer Drug Screen. Data for the CLN2oe strain (AID 163);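 note: 0% = growth of vehicle-only control cultures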; details: S. cerevisiae CLN2oe strain, stronger effect = higher value
Outline: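 Values reflect how much compound exposure reduced yeast growth, referenced to vehicle-exposed cells. Assay organism is a strain with a defined genetic change affecting cell-cycle control.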

[10] = NCI Yeast Anticancer Drug Screen. Data for the cln2 rad14 strain (AID 165);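 note: 0% = growth equal to vehicle treated cultures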; details: S. cerevisiae cln2 rad14 strain, stronger effect = higher value
Outline: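 Relative to vehicle controls, growth inhibition of compound-treated cln2 rad14 yeast was recorded.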

[11] = NCI Yeast Anticancer Drug Screen. Data for the bub3 strain (AID 167); details: S. cerevisiae bub3 mutant strain, stronger effect = higher value
Outline: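 Whole-cell yeast assay. The mutant strain was incubated with compounds, and growth inhibition was determined by comparison with vehicle-treated cells.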

[12] = NCI Yeast Anticancer Drug Screen. Data for the wt2 strain (AID 169);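 note: 0% = growth of vehicle-treated yeast cultures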; details: S. cerevisiae wt2 strain growth inhibition, stronger effect = higher value
Outline: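 Values express reduction in yeast growth under compound treatment, referenced to vehicle-treated cells.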

[13] = NCI Yeast Anticancer Drug Screen. Data for the mlh1 strain (AID 171);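 note: 0% = growth of vehicle-treated control cultures of the same strain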; details: S. cerevisiae mlh1 strain growth inhibition, stronger effect = higher value
Outline: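 Steps: expose the defined-mutant yeast strain to compound; expose a parallel culture to vehicle; measure growth; express compound effect as inhibition relative to the vehicle culture.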

[14] = NCI Yeast Anticancer Drug Screen. Data for the sgs1 strain (AID 173);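 note: 0% = growth of vehicle-only control cultures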; details: S. cerevisiae sgs1 mutant, stronger effect = higher value
Outline: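 Treat defined-mutant yeast with compound; measure growth; calculate inhibition relative to vehicle-treated cells.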

[15] = NCI Yeast Anticancer Drug Screen. Data for the mlh1 rad18 strain (AID 175); details: S. cerevisiae mlh1 rad18 strain growth inhibition, stronger effect = higher value
Outline: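 Test agents were incubated with a yeast strain of defined genotype (DNA damage repair defect). Inhibition of growth was derived by comparison with vehicle-exposed cultures.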

[16] = NCI Yeast Anticancer Drug Screen. Data for the rad18 strain (AID 177); details: S. cerevisiae rad18 mutant growth inhibition, stronger effect = higher value
Outline: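 A genetically defined yeast mutant impaired in DNA damage repair was treated with test compounds, then its growth was measured against cultures receiving vehicle alone.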

[17] = at 5.0 µM (retest, dose inferred, filed as 0.5)
[18] = at 50.0 µM (retest, dose inferred, filed as 5.0)

Measured: growth inhibition

Cc1cc(C(C)(C)CC(C)(C)C)ccc1O
inactive: [1]; at 1.2 µM -22% | [1]; at 3.7 µM -45% | [1]; at 11.0 µM 15% | [2]; at 1.2 µM -1% | [2]; at 3.7 µM -22% | [2]; at 11.0 µM 17% | [3]; at 1.2 µM -16% | [3]; at 3.7 µM -16% | [3]; at 11.0 µM 1% | [3]; at 33.0 µM 60% | [4]; at 1.2 µM -52% | [4]; at 3.7 µM -66% | [4]; at 11.0 µM -37% | [5]; at 1.2 µM 12% | [5]; at 3.7 µM 11% | [5]; [17] 25% | [5]; at 11.0 µM 38% | [6]; at 1.2 µM -41% | [6]; at 3.7 µM -58% | [6]; [17] 28% | [6]; at 11.0 µM 3% | [7]; at 1.2 µM -3% | [7]; at 3.7 µM -30% | [7]; at 11.0 µM 16% | [8]; [17] -14% | [9]; at 1.2 µM -31% | [9]; at 3.7 µM -28% | [9]; at 11.0 µM -17% | [10]; [17] 55% | [11]; at 1.2 µM -9% | [11]; at 3.7 µM -49% | [11]; [17] 6% | [11]; at 11.0 µM 32% | [12]; at 1.2 µM -20% | [12]; at 3.7 µM -34% | [12]; at 11.0 µM -10% | [13]; at 1.2 µM -16% | [13]; at 3.7 µM -53% | [13]; at 11.0 µM -16% | [14]; at 1.2 µM -17% | [14]; at 3.7 µM -38% | [14]; at 11.0 µM 14% | [15]; [17] 26% | [16]; at 1.2 µM -13% | [16]; at 3.7 µM -42% | [16]; at 11.0 µM 36%
active: [1]; at 33.0 µM 98% | [1]; at 100.0 µM 98% | [2]; at 33.0 µM 99% | [2]; at 100.0 µM 99% | [3]; at 100.0 µM 99% | [4]; at 33.0 µM 98% | [4]; at 100.0 µM 99% | [5]; at 33.0 µM 98% | [5]; [18] 79% | [5]; at 50.0 µM 92.3% | [5]; at 100.0 µM 99% | [6]; at 33.0 µM 99% | [6]; [18] 70% | [6]; at 50.0 µM 91.8% | [6]; at 100.0 µM 99% | [7]; at 33.0 µM 99% | [7]; at 100.0 µM 99% | [8]; [18] 99% | [8]; at 50.0 µM 93.7% | [9]; at 33.0 µM 98% | [9]; at 100.0 µM 99% | [10]; [18] 98% | [10]; at 50.0 µM 92.8% | [11]; at 33.0 µM 98% | [11]; [18] 99% | [11]; at 50.0 µM 92.4% | [11]; at 100.0 µM 99% | [12]; at 33.0 µM 99% | [12]; at 100.0 µM 99% | [13]; at 33.0 µM 95% | [13]; at 100.0 µM 99% | [14]; at 33.0 µM 99% | [14]; at 100.0 µM 99% | [15]; [18] 73% | [15]; at 50.0 µM 92.9% | [16]; at 33.0 µM 98% | [16]; at 100.0 µM 98%
